According to ChEMBL document CHEMBL3988442, “University of Dundee, Small-Polar-MMV Screening Library” (2021):

Target: AMP-activated protein kinase, AMPK (Homo sapiens) (UniProt P54646+O43741+P54619+Q9UGJ0+Q9Y478+Q13131+Q9UGI9)
Experiment: AMP-dependent Kinase enzyme assay. An in vitro enzyme assay that detects ADP turnover that is directly proportional to AMPK activity. This uses naive AMPK that is activated during the assay with MK-8722
Format: functional
Design: scale not given: direction of the effect not stated beside the values
Conditions: 30 µM

SMILES | Percent Effect
CC(C)n1cc(CN(Cc2ccsc2)CC2CCCO2)cn1 (stereo not given) | 5.12%
CNC(=O)N1CCOCC1c1c(C)nn(C)c1C (stereo not given) | -2.45%
O=C(Nc1ccccc1C(=O)NCCCN1CCOCC1)c1ccco1 | 0.765%
CC(=O)N1CCC(c2ncc(C(=O)Nc3ccccc3)c(C)n2)CC1 | 25%
CCCn1cc(-c2cc(C(=O)N(C)C)c3ccc(C)cc3n2)cn1 | 11.6%
CN(C)S(=O)(=O)NC1CCCc2c1cnn2-c1ccc(C(C)(C)C)cc1 (stereo not given) | 88.7%
COc1ccc(CN2C[C@@H]3CC[C@H](C2)N(S(C)(=O)=O)C3)cc1 | 12.6%
COc1ccc(OCCNC(=O)CN(C)Cc2nnc(C)n2C)cc1 | 7.86%
Cc1nc(N(C)C)cc(C2(C)CCCNC2)n1 (stereo not given) | 10.2%
Cc1ccc(Oc2ncccc2CNC(=O)C2COC(=O)N2)c(F)c1F (stereo not given) | 3.47%
OC1CCCN(Cc2cn(CC3CCN(C4CCSCC4)CC3)nn2)C1 (stereo not given) | 8.15%
CC(CNC(=O)c1c[nH]nn1)Oc1ccc(Cl)cc1 (stereo not given) | 3.24%
CCN(Cc1ccc(N(C)C)cc1)S(=O)(=O)c1cc(Br)ccc1OC | -8.72%
CC(OCC1CC1)C(=O)Nc1ccn(Cc2ccccc2)n1 (stereo not given) | 2.88%
COc1ccc(CCC(C)Nc2cccc(SC)c2)cc1 (stereo not given) | -6.2%
Cc1ccc(S(=O)(=O)N2CCN(Cc3ccncc3)CC2)c(Cl)c1 | -6.37%
CC(C(N)=O)N1CCN(c2ncc(Br)cn2)CC1 (stereo not given) | -3.12%
Cc1cc(C2CCCN(CC(=O)N3CCCc4ccccc43)C2)n[nH]1 (stereo not given) | -5.06%
CC(Oc1ccc2c(c1)OCO2)C(=O)N1CCC(N2CCCC2)CC1 (stereo not given) | 6.31%
CCN1CC(CN(C)c2cc(C)nc(N)n2)Oc2ccccc21 (stereo not given) | 3.94%

SMILES | Percent Effect
CCc1cccc(OCCCN(C)C(=O)CN2CCNC2=O)c1 | 5.57%
Cc1n[nH]c(C)c1CCNC(=O)Nc1ccc2c(c1)COC2 | 11.6%
O=C(CCN1CCCCO1)N1CC[C@H](O)[C@@H](O)C1 | -7.38%
COC(=O)c1ccc(N(C(=O)c2cscn2)C(C)C)c(C)c1 | -0.314%
CCSCCn1cc(-c2ncc[nH]2)nn1 | -2.81%
CCc1ccc(C(=O)NC[C@H]2CCCN2C(=O)c2ccc(CC)o2)o1 | -0.868%
Cc1ccccc1S(=O)(=O)Cc1nsc(N(C)C)n1 | -0.34%
CCN(CC(=O)NC(C)(C)C)Cc1cccc2c1OCCO2 | -0.533%
Cc1cccc(-c2noc(Cn3nc(C(N)=O)ccc3=O)n2)c1 | 5.3%
O=C(CCc1ccc(Cl)cc1)N[C@@H]1CC[C@@H](O)[C@@H]1O | 14.5%
CC(c1nc(C2CC2)no1)N1CCc2c(ncn2C2CC2)C1 (stereo not given) | 11.4%
Cc1noc(C)c1CN(C)C(=O)c1nc(N2CCCC2)ncc1Cl | 3.43%
Cc1cc(C(=O)N2CCN(c3ncc4c(n3)CCOC4)CC2)sc1C | 16.3%
O=C(NCCN1CCNC1=O)c1cnc(-c2cccnc2)nc1 | 6.47%
CC(C(=O)N1CCCCC1)N1CCN(c2ncc(Cl)cn2)CC1 (stereo not given) | -3.64%
CC(C)C(C(=O)N(C)C)c1cccc(Cl)c1 (stereo not given) | 6.38%
CC(C)c1nc(C2CCCN2CCS(C)(=O)=O)no1 (stereo not given) | 6.84%
CCc1cnc(C(C)NC(=O)N2CCCN(CC(F)F)CC2)s1 (stereo not given) | -2.53%
Cc1csc(C(=O)N2CCC(S(C)(=O)=O)CC2)c1 | -2.86%
COc1ncccc1CNCc1cnc(N2CCOCC2)nc1 | -1.53%
